Inhibition data for 55 molecules are collected here from PubChem BioAssay AID1362 (SRMLSC, 2008).

Among all 190,000 compounds or so, about 4,000 (2.1%) were called active. The sample holds actives, similar compounds and a random draw of the others, so the mix is not that of the screen. Cut-off read from the data, not from the text of the source: active = inhibition above about 58%; inactive = the rest, inconclusive results apart; tested in S. cerevisiae.

The nature of this assay: growth inhibition of WT strain, primary screen, mitochondrial fusion inhibitor project, WT and mutant strains, chemical genetic (AID 1362). As to conditions: mitochondrial fusion phenotypic screen, at 10 µM.
Where [1] appears, read: WT strain, growth inhibition, stronger effect = higher value.

On to `CCn1ccnc1CN1CCCC(C(=O)c2ccc3c4c(cccc24)CC3)C1` (stereo not given), for which the inhibition (usually the relative decrease from the control value, in per cent) reads like this: under setting [1], 42.3% (inactive); (mutant strain inhibition) 36.2%.
The matching figures for `COCc1nnc(NC(=O)CS(=O)(=O)Cc2ccccc2)s1`: -3.35% (inactive) and -9.06%.
In the same order, the values of `COc1ccccc1NC(=S)N1CCN(C(c2ccccc2)c2ccccc2)CC1` are 58.8% (active) and 38.3%.
Regarding `CCN(CC)S(=O)(=O)c1ccc(Cl)c(NC(=O)c2ccncc2)c1`, the inhibition was -7.6% (inactive) under setting [1] and -15.4% (mutant strain inhibition).
The matching figures for `COC(=O)C1=C(C(=O)c2ccc(C)cc2)C(c2ccccc2)n2nnnc2N1` (stereo not given): 11.5% (inactive) and 4.37%.
As to `c1ccc(C2c3[nH]c4ccccc4c3CCN2Cc2cccn2-c2cccnc2)nc1` (stereo not given), the inhibition is -2.92% (inactive) under setting [1] and -2.59% (mutant strain inhibition).
`Clc1cccc(-c2nc(NCC3CCCO3)c3ccccc3n2)c1` (stereo not given): the inhibition was 74.2% (active) under setting [1] and 68.9% (mutant strain inhibition).
Regarding `CCc1nc(C)ccc1OCC(=O)N(CC)CC`, the inhibition under setting [1] was -20.5% (inactive) and the inhibition (mutant strain inhibition) was -10.4%.
The matching figures for `Cc1ccc(/C=N/NC(=O)COc2ccccc2-c2ccccc2)cc1`: 93.7% (active) and 20.8%.
In the same order, the values of `CCCCNC(=O)N1CCN(S(C)(=O)=O)CC1` are 3.54% (inactive) and 2.85%.
The matching figures for `O=C(COc1ccc(Cl)cc1[N+](=O)[O-])N1CCCCC1`: 1.62% (inactive) and -14.6%.
Regarding `CN(CCc1cn[nH]c1)C(=O)CC1C(=O)NCCN1Cc1cccc(Oc2ccccc2)c1` (stereo not given), the inhibition runs as follows: under setting [1], 0.86% (inactive); (mutant strain inhibition) 0.64%.
For the molecule `NC(=O)c1ccc(NC(=O)COC(=O)C(Cc2ccccc2)NC(=O)c2ccccc2)cc1` (stereo not given), the inhibition by setting is: under setting [1], -21.4% (inactive); (mutant strain inhibition) -11.6%.
In the same order, the values of `COc1ccc(C(=O)NNC(=O)c2cc(C)[nH]n2)cc1` are -20% (inactive) and -23.8%.
In the same order, the values of `C=CCNC(=S)NNC(=O)COc1c(Cl)cc(Cl)cc1Cl` are 67.1% (active) and 29.7%.
The matching figures for `c1ccc2c(c1)OCC(CNc1ncnc3nc[nH]c13)O2` (stereo not given): 5.51% (inactive) and -5.69%.
Turning to `COc1cccc(C(=O)N2CCCC(CCC(=O)NCc3ccc(F)c(F)c3)C2)c1` (stereo not given), the inhibition is -18.6% (inactive) under setting [1] and 0.91% (mutant strain inhibition).
Consider `Cc1ccc2c(c1)C1CN(C)CCC1N2C(=O)c1ccccc1NS(=O)(=O)c1ccc(F)cc1C` (stereo not given), for which the inhibition under setting [1] was -2.24% (inactive) and the inhibition (mutant strain inhibition) was -7.82%.
Consider `O=C(NCc1ccc(Cl)cc1)NCc1ccc(Cl)cc1`, for which the inhibition runs as follows: under setting [1], 4.16% (inactive); (mutant strain inhibition) 4.87%.
In the same order, the values of `Cc1cccc(C2=N/C(=C/c3cccs3)C(=O)O2)c1` are -7.49% (inactive) and 9.32%.
As for `CC(C)CC(COCc1ccc(Cl)cc1)N1CCN(C(=O)c2ccc(C(F)(F)F)cc2)CCC1=O` (stereo not given), the inhibition reads like this: under setting [1], 35.7% (inactive); (mutant strain inhibition) 0.99%.
In the same order, the values of `CCOC(=O)c1cnc(-c2ccccc2)nc1Oc1ccc(C)cc1` are 21.7% (inactive) and -24.7%.
`Cc1[nH]n(-c2cccc(Cl)c2)c(=O)c1-c1ccc(Cl)cc1`: the inhibition was 81.8% (active) under setting [1] and 74.9% (mutant strain inhibition).
In the same order, the values of `C/C(=N\NC(=S)NCc1ccccc1)c1ccc(Cl)cc1` are 31.1% (inactive) and 21.1%.
On to `Cc1cc(C)cc(NC(=S)NCCc2c[nH]c3ccccc23)c1`, for which the inhibition under setting [1] is 70.2% (active) and the inhibition (mutant strain inhibition) is 27.3%.
The matching figures for `CN(CCC#N)c1ncnc2scc(-c3ccccc3)c12`: 23.5% (inactive) and 28.2%.
Regarding `COCCCNC(=S)NCCNc1nc2cc(C)c(C)cc2cc1C#N`, the inhibition is 7.68% (inactive) under setting [1] and 10.7% (mutant strain inhibition).
The matching figures for `Cn1c(=O)c2c(nc(SCC(=O)Nc3ccccc3N3CCCCC3)n2C)n(C)c1=O`: 12.6% (inactive) and -10.4%.
As for `Cc1ccc(Cn2c(NC(=O)c3ccco3)nc3ccccc32)cc1`, the inhibition runs as follows: under setting [1], 92.4% (active); (mutant strain inhibition) -2.81%.
In the case of `Cc1ccc(Nc2ccc(C(N)=O)cc2[N+](=O)[O-])cc1`, the inhibition was 2.16% (inactive) under setting [1] and -8.75% (mutant strain inhibition).
As to `CN(C)C=NC(=O)c1cccn1-c1ncc(C(F)(F)F)cc1Cl`, the inhibition by setting is: under setting [1], 17.4% (inactive); (mutant strain inhibition) -2.64%.
The matching figures for `CCOC(=O)c1sc(=NC(=O)/C=C/c2cccs2)n(C)c1C`: 11.4% (inactive) and -7.32%.
The matching figures for `S=c1nc(C23CC4CC(CC(C4)C2)C3)nc2sccn12`: 23.5% (inactive) and 16.9%.
The matching figures for `CCCC(=O)Nc1nnc(-c2ccccc2)o1`: -6.78% (inactive) and 13.2%.
For `CC(=O)OC(COc1ccc(F)cc1)Cn1cnc2ccccc21` (stereo not given), the inhibition by setting is: under setting [1], -0.37% (inactive); (mutant strain inhibition) 4.78%.
The matching figures for `COc1ccc(-c2nnc(SCC(=O)c3cccs3)o2)c(OC)c1`: 63.6% (active) and -1.8%.
In the same order, the values of `O=C(Cn1c(N2CCN(C/C=C/c3ccccc3)CC2)nc2ccccc21)c1ccccc1` are 45.1% (inactive) and 41.5%.
The matching figures for `CC1CC(C)(C)NC(=S)N1CCC(=O)N1CCN(Cc2ccccc2)CC1` (stereo not given): -6.52% (inactive) and -4.03%.
On to `CCOC(=O)C1=C(CC)Nc2ccccc2N=C1N`, for which the inhibition runs as follows: under setting [1], -42.2% (inactive); (mutant strain inhibition) -18.4%.
In the same order, the values of `CC(C)(CNCC(O)c1ccccc1)N1CCOCC1` (stereo not given) are 64% (active) and 5.08%.
On to `O=C(Nc1ccc2ccccc2c1)/C(=C/c1cccc(Br)c1)NC(=O)c1ccco1`, for which the inhibition was 17.2% (inactive) under setting [1] and 10.9% (mutant strain inhibition).
In the same order, the values of `O=C1NC(Nc2nc3ccccc3s2)(C(F)(F)F)C(=O)N1C1CCCCC1` (stereo not given) are 68.5% (active) and 15.8%.
The matching figures for `CCOCCCNC(=O)C(NC(=O)Cc1c[nH]c2ccccc12)c1ccc(OC)cc1` (stereo not given): -1.73% (inactive) and 8.23%.
For `Cc1ccc(OCc2n[nH]c(=S)n2-c2ccccc2)cc1`, the inhibition was 11.4% (inactive) under setting [1] and 20.6% (mutant strain inhibition).
Turning to `CS(=O)(=O)N(CC(=O)N1CCN(Cc2ccc3c(c2)OCO3)CC1)c1ccc2c(c1)OCO2`, the inhibition runs as follows: under setting [1], -12% (inactive); (mutant strain inhibition) -4.62%.
As to `COc1ccc(N2CCN(C(=O)COc3ccc4c(C)cc(=O)oc4c3)CC2)cc1`, the inhibition under setting [1] was -1.11% (inactive) and the inhibition (mutant strain inhibition) stood at -11.1%.
The matching figures for `COc1ccc(CCN=C2SCC(=O)N2Cc2ccccc2)cc1OC`: -7.75% (inactive) and -8.9%.
In the case of `Cc1ccc2c(c1)C1CN(C)CCC1N2S(=O)(=O)c1ccc(Oc2ccc([N+](=O)[O-])cc2)cc1` (stereo not given), the inhibition by setting is: under setting [1], 78.9% (active); (mutant strain inhibition) 62.2%.
In the same order, the values of `CC(=O)n1cc([C@@H]2C=C(C(=O)N3CCN(Cc4ccc5c(c4)OCO5)CC3)O[C@H](OCc3ccc(CO)cc3)C2)c2ccccc21` are 1.15% (inactive) and 3.61%.
In the same order, the values of `O=C(Nc1cccc(F)c1)N1C2CCC1CC(O)(c1cccnc1)C2` (stereo not given) are -6.02% (inactive) and -8.29%.
In the same order, the values of `O=C(NCC1COc2ccccc2O1)C1(c2ccccc2)CCCC1` (stereo not given) are 13.2% (inactive) and 3.88%.
For the molecule `C=CCC(CC=C)(C(N)=O)c1ccccc1`, the inhibition runs as follows: under setting [1], -18.5% (inactive); (mutant strain inhibition) 6.11%.
In the same order, the values of `Cc1ccc(C(=O)/C=C/c2c(C)nn(-c3ccccc3)c2Cl)cc1` are 59.5% (active) and -6.72%.
The matching figures for `CS(=O)(=O)n1nc(-c2ccco2)nc1N`: -0.21% (inactive) and -16.1%.
The matching figures for `COc1ccnc(Oc2ccccc2)c1-c1ncn[nH]1`: 3.65% (inactive) and 2.35%.
